# Several values for one entry are separate records, joined by “and”; a condition that tells them apart may be missing. Equal entries are not always repeated. Unmarked numbers belong to inactive results. Inconclusive results are not listed. Activity calls are given as the source filed them. Unless noted, calls follow the shape of the dose curve; as a rule, active = well fitted curve in the direction sought with a large enough effect; inconclusive = small, poorly fitted or top-dose-only effect, or another doubt; inactive = no such curve, though single readings can be large; an effect the other way counts as inactive or inconclusive.
# Assays:
# [1] = target: Retinoic acid receptor RXR-alpha (Homo sapiens) (UniProt P19793); assay: qHTS assay for small molecule antagonists of retinoid X receptor alpha signaling (AID 588546; active = well fitted inhibition curve with a large enough effect in the signal ratio, with a control signal flat, not every such curve was filed as active; the % refers to the signal ratio;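 also: cells stimulated with 9-cis-retinoic acid as agonist; % is scaled to controls: 0 for no effect and ±100 for the full control effect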); conditions: HEK293T RXRa-UAS-bla, beta-lactamase ratio, antagonist mode
# How it was run: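 Beta-lactamase reporter inhibition, read as CCF4 fluorescence ratio (ex 405, em 460/530 nm) after 2 h at RT. HEK293T UAS-bla cells, 2500/well, were stimulated with 9-cis-RA at 500 or 100 nM final alongside test compound for 18 h at 37 C.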
# [2] = target: Thyroid hormone receptor beta (Homo sapiens) (UniProt P10828); assay: qHTS assay for small molecule antagonists of thyroid hormone receptor beta signaling (AID 588547; active = well fitted inhibition curve with a large enough effect in the signal ratio, with a control signal flat, not every such curve was filed as active; the % refers to the signal ratio;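 also: cells stimulated with 0.4 nM T3 agonist during compound exposure; % is scaled to controls: 0 for no effect and ±100 for the full control effect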); conditions: TR-UAS-bla HEK293, beta-lactamase ratio, antagonist mode, 18 h
# How it was run: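 TR-UAS-bla GripTite HEK293 cells in 2% charcoal/dextran FBS medium were preincubated 4 h at 37 C, given compound (0.59 nM to 92 uM) plus 0.4 nM T3 (final) for 18 h, then CCF4 for 2 h at RT; Hill fit gave IC50.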
# [3] = target: Voltage-gated inwardly rectifying potassium channel KCNH2 (Homo sapiens) (UniProt Q12809); assay: qHTS Assay for Small Molecule Inhibitors of the Human hERG Channel Activity (AID 588834); conditions: U2OS BacMam hERG, FluxOR thallium flux fluorescence; series mostly up to 46.1 µM;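 also: top concentration of the series differs between compounds; % is scaled to controls: 0 for no effect and ±100 for the full control effect; lower thallium flux fluorescence means stronger hERG block; nearly all actives have a fitted effect of over 50% in size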
# How it was run: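 U2OS cells BacMam-transduced with hERG, 2000 cells/well, compound ~10 min at 37 °C before stimulation buffer. FluxOR thallium flux fluorescence read kinetically on FDSS; decrease indicates block; AC50 from Hill fits.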
# [4] = qHTS assay for small molecule agonists of the antioxidant response element (ARE) signaling pathway (AID 651741; active = well fitted activation curve with a large enough effect in the signal ratio; the % refers to the signal ratio; also: potency is read from the fitted curve at half-maximal effect); conditions: HepG2 ARE-bla reporter, beta-lactamase FRET ratio, 16 h; series mostly up to 96 µM
# How it was run: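 ARE-bla HepG2 cells (beta-lactamase reporter under ARE control) were plated at 2,000 cells/well, preincubated 5 h at 37 C/5% CO2, then treated with DMSO-dissolved compounds for 16 h at 37 C; LiveBLAzer B/G FRET substrate added, fluorescence read after 2 h at room temperature.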
# [5] = qHTS assay for small molecule activators of the p53 signaling pathway (AID 651743; active = well fitted activation curve with a large enough effect in the signal ratio, not every such curve was filed as active; the % refers to the signal ratio; also: potency is read from the fitted curve at half-maximal effect); conditions: HCT-116 p53RE-bla, beta-lactamase FRET ratio, 16 h; activation: active compounds read high
# How it was run: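 p53RE-bla HCT-116 cells with a stably integrated beta-lactamase reporter under p53 response elements were plated, rested 5 hours at 37 C/5% CO2, then exposed to compounds in DMSO for 16 hours at 37 C. LiveBLAzer B/G FRET substrate was read after 2 hours at room temperature.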
# [6] = qHTS assay for small molecule activators of the nuclear factor-kappa B (NF-kB) signaling pathway (AID 651749; active = well fitted activation curve with a large enough effect in the signal ratio; the % refers to the signal ratio; also: % of control where 0% means no effect); conditions: NF-kB-bla ME-180 cells, beta-lactamase FRET ratio, 16 h; activation: active compounds read high
# How it was run: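 ME-180 cells stably carrying a beta-lactamase reporter under an NF-kB response element were exposed to compound or DMSO vehicle for 16 hr at 37C, 5% CO2. Pathway activation was read by FRET, since reporter expression disrupts FRET.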
# [7] = qHTS assay for small molecule disruptors of the mitochondrial membrane potential - 1 hr assay (AID 651754; calls by dose curve; also: potency is read from the fitted curve at half-maximal effect; nearly all actives have a fitted effect of over 35% in size); conditions: series mostly up to 92.2 µM
# How it was run: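 HepG2 cells, attached overnight at 37C, were exposed to compound or DMSO vehicle for 1 hr at 37C, 5% CO2, then stained with Mito-MPS dye for 30 min. Red aggregate versus green monomer fluorescence reports membrane potential.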
# [8] = qHTS assay for small molecule disruptors of the mitochondrial membrane potential - 5 hr assay (AID 651755; calls by dose curve; also: potency is read from the fitted curve at half-maximal effect; nearly all actives have a fitted effect of over 40% in size); conditions: JC-1-type ratio dye; series mostly up to 92.2 µM
# How it was run: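 HepG2 cells, attached overnight at 37C, were exposed to compound or DMSO for 5 hr at 37C, 5% CO2. Mito-MPS dye was then added for 30 min, and fluorescence read at 490/535 nm (monomers) and 540/590 nm (aggregates).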
# [9] = target: Tumor necrosis factor (Homo sapiens) (UniProt P01375); assay: qHTS assay to identify small molecules that stimulate Tumor Necrosis Factor-alpha (TNF-alpha) secretion (AID 651757; active = well fitted curve in the direction sought with a large enough effect in the signal ratio; the % refers to the signal ratio; also: 0% is about no effect); conditions: Human cells, HTRF 665/615 ratio; series mostly up to 92.2 µM
# How it was run: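 THP-1 cells were exposed to compounds for 17 hrs at 37 C, after which secreted TNF-alpha was measured by homogeneous HTRF (TR-FRET) using cryptate- and XL665-labeled anti-TNF-alpha antibodies, read after 3 hr at room temperature.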
# [10] = qHTS assay for environmental chemicals that activate the Aryl hydrocarbon Receptor (AhR) signaling pathway (AID 651777); conditions: 1A2-DRE human hepatoma cells, luciferase, 24 h; activation: active compounds read high; also: potency is read from the fitted curve at half-maximal effect; nearly all actives have a fitted effect of over 15% in size
# How it was run: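 Quantitative HTS in stably transfected human liver-derived cells whose luciferase gene sits downstream of the CYP1A2 promoter and dioxin response element. After 24 hr exposure at 37 C, One-Glo luminescence was measured.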
# [11] = target: Peroxisome proliferator-activated receptor alpha (Homo sapiens) (UniProt Q07869); assay: qHTS assay for small molecule agonists of the peroxisome proliferator-activated receptor alpha (PPARalpha) signaling pathway (AID 651778); conditions: PathHunter PPARalpha complementation, chemiluminescence, 6 h; active compounds read high; also: % of control where 0% means no effect
# How it was run: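 Cells plated at 2,000/well and held overnight at 37 C, 5% CO2, then compound added by pin tool for 6 hr; after PathHunter detection reagent and 60 min at room temperature, chemiluminescence from enzyme complementation was read.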
# [12] = target: Nuclear receptor ROR-gamma (Homo sapiens) (UniProt P51449); assay: qHTS assay for small molecule antagonists of the retinoid-related orphan receptor gamma (ROR-gamma) signaling pathway (AID 651802); conditions: ROR-gamma antagonist cell reporter assay; series mostly up to 92.2 µM; also: potency is read from the fitted curve at half-maximal effect; nearly all actives have a fitted effect of over 60% in size
# How it was run: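 CHO cells carrying TET-inducible ROR-gamma and an ROR response element–luciferase reporter were exposed to compound, then induced with doxycycline. After 16hr at 37C, luminescence was read; lower signal indicates antagonism.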
# [13] = qHTS assay for small molecule agonists of the antioxidant response element (ARE) signaling pathway measured by Nrf2-dependant transcriptional activity (AID 720636; active = well fitted curve in the direction sought with a large enough effect in the repeat runs; an effect the other way counts as inactive or inconclusive; also: % of control where 0% means no effect); conditions: ARE-luc HepG2, Nrf2 luciferase reporter, 16 h; series mostly up to 92.4 µM
# How it was run: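 Quantitative HTS format in HepG2 cells stably expressing an ARE-luciferase reporter; 16 hr compound treatment at 37 C, luciferase signal detected with ONE-Glo.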
# [14] = qHTS assay for small molecule antagonists of the retinoid-related orphan receptor gamma (ROR-gamma) signaling pathway - cell viability counter screen (AID 720652; active = well fitted curve in the direction sought with a large enough effect in the repeat runs; an effect the other way counts as inactive or inconclusive;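 also: compound exposure lasted 16 hr before ATP read; % is scaled to controls: 0 for no effect and ±100 for the full control effect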); conditions: RORgamma reporter cell line viability counter screen; series mostly up to 92.2 µM
# How it was run: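 Counter screen in CHO cells carrying TET-inducible ROR-gamma and an ROR response element-luciferase reporter; cells plated 5 hr, compound pinned, doxycycline added, then 16 hr at 37 C. Viability read as intracellular ATP by CellTiter-Glo luminescence.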
# [15] = qHTS assay for small molecule agonists of the antioxidant response element (ARE) signaling pathway measured by Nrf2-dependant transcriptional activity - cell viability counter screen (AID 720653; active = well fitted curve in the direction sought with a large enough effect in the repeat runs; an effect the other way counts as inactive or inconclusive; also: % is scaled to controls: 0 for no effect and ±100 for the full control effect); conditions: ARE-bla HepG2 viability, CellTiter-Glo ATP luminescence, 16 h; max response: active compounds read low
# How it was run: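 ARE-bla HepG2 cells (2,000/well) rested 5 hrs at 37C/5% CO2, then exposed to compounds in DMSO for 16 hrs. Viability was read in the same wells as intracellular ATP by luminescence, 30 min at room temperature after reagent addition.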
# [16] = qHTS assay for cell viability of HEK293 cells (AID 743288); conditions: ATP luminescence (CellTiter-Glo), 18 h; max response: active compounds read low; also: % is scaled to controls: 0 for no effect and ±100 for the full control effect; nearly all actives have a fitted effect of over 50% in size
# How it was run: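 Parental HEK293 cells, 2,000 per well, preincubated at least 5 h at 37 C, then exposed to compounds in DMSO for 18 h at 37 C. Viability by CellTiter-Glo ATP luminescence after 30 min at room temperature.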
# [17] = qHTS assay for cell viability of the p53RE-bla HCT-116 cell line (AID 743292); conditions: p53RE-bla HCT-116 viability, ATP luminescence, 16 h; series mostly up to 95 µM; also: % is scaled to controls: 0 for no effect and ±100 for the full control effect; nearly all actives have a fitted effect of over 55% in size
# How it was run: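 Viability of compound-treated p53RE-bla HCT-116 cells is taken from ATP-dependent luciferase luminescence. Treatment lasts 16 h at 37 C after a 5 h settling period; detection follows 30 min at room temperature.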
# [18] = target: Furin (Homo sapiens) (UniProt P09958); assay: Furin counterscreen qHTS for Zika virus inhibitors (AID 1347149); conditions: furin enzymatic counterscreen, fluorogenic substrate; series mostly up to 57.5 µM;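 also: purified recombinant full-length human furin enzyme at 5 nM; fluorescence gain from furin cutting a BOC-RVRR-AMC peptide substrate over 15 min; top concentration of the series differs between compounds; plate controls were no-inhibitor control for no effect and no-enzyme control for full effect; nearly all actives have a fitted effect of over 70% in size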
# How it was run: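 Fluorogenic cleavage of BOC-RVRR-AMC (2 microM final, Km ~15 µM) was monitored (ex 340, em 450 nm) at 37C after 15 min RT preincubation of 5 nM furin with compounds in HEPES pH 7.0 buffer with CaCl2 and Triton X-100. Percent inhibition was fitted to a 4-parameter Hill curve.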
# [19] = Confirmatory screen GU Rhodamine qHTS for Zika virus inhibitors qHTS (AID 1347157); conditions: purified enzyme assay, Rhodamine110 substrate fluorescence, 15 min; series mostly up to 114 µM; also: potency is read from the fitted curve at half-maximal effect; nearly all actives have a fitted effect of over 70% in size
# How it was run: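 Unlinked NS2B/NS3, 25 nM; Rhod110 peptide, 1.5 microM; compounds, up to 114 microM. Reaction run 15 min at RT in 10 mM Tris-HCl pH 8.0, 0.01% Tween 20; kinetic fluorescence change fitted with a 4-parameter Hill model.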
# [20] = ZIKV-mCherry secondary qHTS for Zika virus inhibitors (AID 1347158); conditions: Vero cells, ZIKV-mCherry infection imaging, 48-72 h; also: potency is read from the fitted curve at half-maximal effect
# How it was run: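 Vero cells, 5,000/well, plated overnight at 37 °C, then compound added and infected with recombinant ZIKV-mCherry at MOI 1 for 48-72 h. PFA-fixed, Hoechst nuclear stain, high-content imaging; cells with mCherry intensity above 450 RFU scored infected, reported as percent infection.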
# [21] = Confirmatory screen NINDS Rhodamine qHTS for Zika virus inhibitors (AID 1347161); conditions: purified enzyme assay, Rhodamine110 substrate fluorescence, 15 min; series mostly up to 114 µM; also: potency is read from the fitted curve at half-maximal effect; nearly all actives have a fitted effect of over 60% in size
# How it was run: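 Purified linked NS2B-NS3 protease (NS2B hydrophilic domain joined to NS3 protease by flexible linker), 25 nM in 10 mM Tris-HCl pH 8.0, 0.01% Tween 20. Compounds titrated, 15 min preincubation at room temperature; 1.5 microM Rhodamine110 substrate, FITC fluorescence change over 15 min.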
# [22] = tested on: Zika virus NS2B-NS3 protease (linked); assay: 384 well plate NINDS AMC confirmatory qHTS for Zika virus inhibitors (AID 1347163); conditions: Recombinant NS2B-NS3 protease, Ac-VKTGKR-AMC fluorescence; also: potency is read from the fitted curve at half-maximal effect; nearly all actives have a fitted effect of over 50% in size
# How it was run: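 Linked protease 5/30/60 nM final; cpds up to 1 mM final, ~15 min preinc. Substrate Ac-VKTGKR-AMC 30 microM final. RT, dark, 25 min; FI ex 355/em 460; normalized to no-enzyme/no-inhibitor ctrls.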
# [23] = tested on: Zika virus NS2B-NS3 protease (linked construct); assay: 384 well plate NINDS Rhodamine confirmatory qHTS for Zika virus inhibitors (AID 1347164); conditions: rhodamine-110 peptide substrate fluorescence; series mostly up to 316 µM;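 also: fluorescence from protease cleavage of Ac-LKRR-rhodamine 110 substrate; potency is read from the fitted curve at half-maximal effect; nearly all actives have a fitted effect of over 65% in size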
# How it was run: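 Linked NS2B-NS3 protease (final 5, 30 or 60 nM) preincubated ~15 minutes with compounds, then 10 microM Ac-LKRR-Rhodamine 110 added. Fluorescence (485/538 nm) read after 25 minutes at room temperature, normalized to no-enzyme and no-inhibitor controls.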
# [24] = target: Nuclear receptor subfamily 1 group I member 2 (Rattus norvegicus) (UniProt Q9R1A7); assay: qHTS assay for small molecule activators of the rat pregnane X receptor (rPXR) signaling pathway (AID 651751; call rule not given here; also: 0% is about no effect); conditions: rPXR reporter cells, luciferase (One-Glo), 24 h
# Sequence of Nuclear receptor subfamily 1 group I member 2 (Rattus norvegicus) (Q9R1A7 whole entry, looked up): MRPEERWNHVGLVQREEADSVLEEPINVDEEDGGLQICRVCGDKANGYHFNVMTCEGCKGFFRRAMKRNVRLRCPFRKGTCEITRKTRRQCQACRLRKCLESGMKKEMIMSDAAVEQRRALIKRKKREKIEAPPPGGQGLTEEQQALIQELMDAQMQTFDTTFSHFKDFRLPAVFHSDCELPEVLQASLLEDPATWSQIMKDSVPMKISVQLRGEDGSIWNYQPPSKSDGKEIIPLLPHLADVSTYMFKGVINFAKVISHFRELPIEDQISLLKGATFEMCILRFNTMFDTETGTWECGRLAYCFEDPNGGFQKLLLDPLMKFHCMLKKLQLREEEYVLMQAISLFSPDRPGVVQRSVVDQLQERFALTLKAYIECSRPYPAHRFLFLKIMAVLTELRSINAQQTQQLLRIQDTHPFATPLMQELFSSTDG
# Sequence of Retinoic acid receptor RXR-alpha (Homo sapiens) (P19793 whole entry, looked up): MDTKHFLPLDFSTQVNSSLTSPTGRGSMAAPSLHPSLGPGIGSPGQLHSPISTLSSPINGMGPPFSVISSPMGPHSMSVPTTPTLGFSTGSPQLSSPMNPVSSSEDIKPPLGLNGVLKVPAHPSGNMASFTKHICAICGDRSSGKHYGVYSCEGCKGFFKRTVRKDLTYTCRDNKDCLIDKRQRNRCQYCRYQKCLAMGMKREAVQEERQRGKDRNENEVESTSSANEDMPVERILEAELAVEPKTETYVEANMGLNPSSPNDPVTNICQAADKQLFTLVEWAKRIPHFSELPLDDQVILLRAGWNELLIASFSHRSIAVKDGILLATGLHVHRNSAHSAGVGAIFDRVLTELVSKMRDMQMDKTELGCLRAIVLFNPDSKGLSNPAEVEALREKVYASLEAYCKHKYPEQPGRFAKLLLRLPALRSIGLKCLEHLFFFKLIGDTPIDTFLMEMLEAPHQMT
# Sequence of Peroxisome proliferator-activated receptor alpha (Homo sapiens) (Q07869 whole entry, looked up): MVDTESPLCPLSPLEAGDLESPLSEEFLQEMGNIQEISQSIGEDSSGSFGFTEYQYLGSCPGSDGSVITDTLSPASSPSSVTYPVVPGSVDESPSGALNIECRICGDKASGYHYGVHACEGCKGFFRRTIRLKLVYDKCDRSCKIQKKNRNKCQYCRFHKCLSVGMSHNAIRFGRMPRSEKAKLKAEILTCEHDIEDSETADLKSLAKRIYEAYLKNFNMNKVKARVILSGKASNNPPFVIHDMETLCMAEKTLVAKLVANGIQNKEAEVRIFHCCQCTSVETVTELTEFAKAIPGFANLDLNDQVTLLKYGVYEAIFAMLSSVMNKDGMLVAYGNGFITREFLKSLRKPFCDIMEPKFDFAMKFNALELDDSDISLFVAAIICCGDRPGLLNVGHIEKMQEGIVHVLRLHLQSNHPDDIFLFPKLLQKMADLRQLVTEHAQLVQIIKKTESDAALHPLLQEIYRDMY
# Sequence of Nuclear receptor ROR-gamma (Homo sapiens) (P51449 whole entry, looked up): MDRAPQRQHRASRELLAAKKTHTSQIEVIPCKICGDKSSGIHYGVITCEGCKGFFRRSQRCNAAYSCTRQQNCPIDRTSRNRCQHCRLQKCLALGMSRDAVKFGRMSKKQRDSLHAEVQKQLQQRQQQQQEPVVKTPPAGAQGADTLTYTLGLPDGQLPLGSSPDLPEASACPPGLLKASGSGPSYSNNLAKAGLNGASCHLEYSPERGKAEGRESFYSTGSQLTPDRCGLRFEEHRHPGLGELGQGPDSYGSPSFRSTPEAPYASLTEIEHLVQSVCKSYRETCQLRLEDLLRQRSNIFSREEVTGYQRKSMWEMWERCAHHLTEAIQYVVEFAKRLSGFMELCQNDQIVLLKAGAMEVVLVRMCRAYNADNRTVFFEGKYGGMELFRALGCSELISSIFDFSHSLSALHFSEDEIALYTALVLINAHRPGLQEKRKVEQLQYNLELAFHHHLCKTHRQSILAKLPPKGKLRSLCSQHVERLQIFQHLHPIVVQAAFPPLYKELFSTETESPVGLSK
# Sequence of Thyroid hormone receptor beta (Homo sapiens) (P10828 whole entry, looked up): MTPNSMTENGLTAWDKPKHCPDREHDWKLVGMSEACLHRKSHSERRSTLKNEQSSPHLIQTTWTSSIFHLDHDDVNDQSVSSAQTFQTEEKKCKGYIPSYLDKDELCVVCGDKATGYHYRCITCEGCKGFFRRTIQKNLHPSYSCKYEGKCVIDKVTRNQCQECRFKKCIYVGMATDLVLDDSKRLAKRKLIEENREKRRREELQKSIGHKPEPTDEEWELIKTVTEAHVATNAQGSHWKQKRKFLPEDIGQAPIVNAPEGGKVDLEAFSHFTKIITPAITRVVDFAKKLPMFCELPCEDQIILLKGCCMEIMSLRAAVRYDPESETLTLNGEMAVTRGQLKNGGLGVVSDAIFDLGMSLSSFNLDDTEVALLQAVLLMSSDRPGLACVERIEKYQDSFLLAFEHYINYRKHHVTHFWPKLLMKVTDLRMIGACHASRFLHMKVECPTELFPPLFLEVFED
# Sequence of Tumor necrosis factor (Homo sapiens) (P01375 whole entry, looked up): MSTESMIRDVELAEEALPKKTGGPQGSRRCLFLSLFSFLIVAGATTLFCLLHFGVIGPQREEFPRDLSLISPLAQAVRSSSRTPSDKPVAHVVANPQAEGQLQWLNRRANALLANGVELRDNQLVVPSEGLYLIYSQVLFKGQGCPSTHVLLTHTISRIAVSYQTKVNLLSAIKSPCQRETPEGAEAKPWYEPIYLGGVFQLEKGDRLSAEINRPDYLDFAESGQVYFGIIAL
# Sequence of Furin (Homo sapiens) (P09958 whole entry, looked up): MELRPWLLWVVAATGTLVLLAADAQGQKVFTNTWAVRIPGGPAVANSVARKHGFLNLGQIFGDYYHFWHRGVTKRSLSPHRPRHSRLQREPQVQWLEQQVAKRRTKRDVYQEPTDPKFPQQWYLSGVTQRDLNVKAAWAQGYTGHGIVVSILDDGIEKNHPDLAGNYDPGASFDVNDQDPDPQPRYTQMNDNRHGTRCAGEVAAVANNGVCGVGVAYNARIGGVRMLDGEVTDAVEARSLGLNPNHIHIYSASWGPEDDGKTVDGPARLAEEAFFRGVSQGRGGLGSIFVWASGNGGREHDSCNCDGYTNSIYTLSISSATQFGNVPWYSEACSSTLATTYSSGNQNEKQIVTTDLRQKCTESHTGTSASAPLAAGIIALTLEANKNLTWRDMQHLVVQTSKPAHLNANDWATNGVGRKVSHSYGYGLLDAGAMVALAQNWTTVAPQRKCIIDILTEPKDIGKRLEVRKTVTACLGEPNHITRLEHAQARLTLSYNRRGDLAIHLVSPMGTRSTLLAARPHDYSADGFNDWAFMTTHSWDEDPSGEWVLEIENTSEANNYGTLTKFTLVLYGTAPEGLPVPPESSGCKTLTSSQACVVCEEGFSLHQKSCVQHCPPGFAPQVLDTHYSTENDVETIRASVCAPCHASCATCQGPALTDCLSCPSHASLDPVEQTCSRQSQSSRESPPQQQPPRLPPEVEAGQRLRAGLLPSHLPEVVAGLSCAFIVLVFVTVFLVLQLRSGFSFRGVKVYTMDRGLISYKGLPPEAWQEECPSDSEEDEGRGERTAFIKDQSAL
# Sequence of Voltage-gated inwardly rectifying potassium channel KCNH2 (Homo sapiens) (Q12809 whole entry, looked up): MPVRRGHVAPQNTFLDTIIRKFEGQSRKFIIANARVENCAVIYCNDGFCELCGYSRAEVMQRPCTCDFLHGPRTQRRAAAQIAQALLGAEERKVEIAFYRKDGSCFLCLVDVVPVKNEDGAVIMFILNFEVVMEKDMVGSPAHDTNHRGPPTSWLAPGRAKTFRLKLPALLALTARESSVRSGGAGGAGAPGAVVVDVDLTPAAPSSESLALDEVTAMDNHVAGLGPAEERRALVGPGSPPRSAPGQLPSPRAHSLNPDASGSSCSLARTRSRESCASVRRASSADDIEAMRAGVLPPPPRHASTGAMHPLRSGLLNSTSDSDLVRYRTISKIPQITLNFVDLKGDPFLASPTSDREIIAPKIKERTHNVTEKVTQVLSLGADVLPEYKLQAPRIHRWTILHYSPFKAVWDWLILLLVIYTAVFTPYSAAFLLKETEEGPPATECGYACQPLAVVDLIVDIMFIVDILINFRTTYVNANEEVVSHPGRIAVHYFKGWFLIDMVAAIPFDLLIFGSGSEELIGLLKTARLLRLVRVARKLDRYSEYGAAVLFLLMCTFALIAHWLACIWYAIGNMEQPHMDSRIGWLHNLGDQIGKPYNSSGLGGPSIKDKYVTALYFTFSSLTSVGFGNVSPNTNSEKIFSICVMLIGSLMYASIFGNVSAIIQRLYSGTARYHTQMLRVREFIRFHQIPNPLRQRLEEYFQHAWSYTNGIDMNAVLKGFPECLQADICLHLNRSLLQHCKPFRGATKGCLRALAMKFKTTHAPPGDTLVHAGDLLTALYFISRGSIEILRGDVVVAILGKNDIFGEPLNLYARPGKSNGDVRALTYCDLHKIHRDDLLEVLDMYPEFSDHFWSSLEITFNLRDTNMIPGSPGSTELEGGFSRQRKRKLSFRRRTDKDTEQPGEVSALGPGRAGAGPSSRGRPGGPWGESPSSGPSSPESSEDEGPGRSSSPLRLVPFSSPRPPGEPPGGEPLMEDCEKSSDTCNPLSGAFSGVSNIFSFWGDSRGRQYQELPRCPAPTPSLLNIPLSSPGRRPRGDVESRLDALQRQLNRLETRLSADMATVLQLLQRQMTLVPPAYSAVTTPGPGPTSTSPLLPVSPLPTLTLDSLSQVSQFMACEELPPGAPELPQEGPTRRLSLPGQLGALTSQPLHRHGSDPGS
structure (smiles),measurement,setting,value
Oc1c(Cl)c(Cl)c(Cl)c(Cl)c1Cl,max response,[1],12.8% and -17.7%
same,activity change % (negative = inhibition),[2],-4.36%
same,Potency,[3],inactive
same,Potency,[4],26.6 µM (active) and 24.3 µM (active)
same,Potency,[5],22.4 µM (active) and 39.8 µM (active)
same,activation,[6],-1.59%
same,Potency,[7],42.2 µM (active)
same,Potency,[8],42.2 µM (active)
same,outcome,[9],inactive
same,Potency,[10],44.7 µM (active) and 39.8 µM (active)
same,max response,[11],18.2% and 10.1%
same,Potency,[12],16.8 µM (active)
same,Potency,[13],inactive
same,outcome,[14],inactive
same,max response,[15],-14.8% and -25.3%
same,max response,[16],-15.6% and -10.7%
same,outcome,[17],inactive
same,Potency,[18],inactive
same,Potency,[19],7.08 µM (active)
same,Potency,[20],11.2 µM (active)
same,Potency,[21],4.47 µM (active)
same,Potency,[22],355 µM (active)
same,Potency,[23],70.8 µM (active)
same,max response,[24],-11.9% and -10.8%
